Compounds with a hit are over-represented: about 2.4% of the library has one in this group of screens.
D2 PAM-1: positive allosteric modulators of human D2 dopamine receptor | DiscoveRx D2 beta-arrestin cells, luminescence, 90 min; 100% = 57 uM dopamine signal | potentiation, % (test concentration not listed) | 0.23% of 360,000 active; in the data active means potentiation above about 50%; inconclusive means mostly about 30% to 49%
Target sequence (P14416 whole entry, looked up): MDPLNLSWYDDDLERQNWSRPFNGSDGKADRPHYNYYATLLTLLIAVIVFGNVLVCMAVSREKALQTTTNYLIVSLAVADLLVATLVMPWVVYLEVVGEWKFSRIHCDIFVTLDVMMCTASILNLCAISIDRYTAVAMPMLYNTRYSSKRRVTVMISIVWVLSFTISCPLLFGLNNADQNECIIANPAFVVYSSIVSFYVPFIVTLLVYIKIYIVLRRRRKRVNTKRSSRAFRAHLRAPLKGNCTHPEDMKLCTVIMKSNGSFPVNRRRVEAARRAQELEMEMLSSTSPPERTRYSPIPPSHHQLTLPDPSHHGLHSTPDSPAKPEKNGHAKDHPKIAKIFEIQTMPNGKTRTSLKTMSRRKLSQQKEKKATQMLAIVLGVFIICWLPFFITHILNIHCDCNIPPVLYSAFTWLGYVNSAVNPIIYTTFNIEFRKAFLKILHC
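PathHunter beta-arrestin assay in DiscoveRx D2 cells. Compounds were added with an EC20 of dopamine (50 nM final) for 90 min at 37 deg C. Luminescence was read 1 h after detection reagent, with 57 uM dopamine as the EC100 control.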
D2 antagonist: antagonizes the human D2 dopamine receptor. P14416. HEK293 TREx D2 cells, calcium flux, dopamine EC80. 2% of 340,000 active. inhibition, % at 10 µM; in the data active means inhibition above about 30%; inactive means below that, where a call was filed
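Inhibition of EC80 dopamine-driven calcium flux, recorded kinetically, defines activity here; cells are a tetracycline-induced HEK293 T-REx line expressing force-coupled D2.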
D2 ag-1: agonists of human D2 dopamine receptor (beta-arrestin); DiscoveRx PathHunter D2 beta-arrestin, luminescence, 90 min; 100% = 57 uM dopamine signal; P14416; activation, % (no concentration beside the values); AID 624465; 0.084% of 360,000 active; in the data active means activation above about 40%; inconclusive means between about 15% and that limit
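DiscoveRx PathHunter D2 beta-arrestin cells (2,100/well) attached overnight, then compound-stimulated 90 min at 37 C in HBSS/10 mM HEPES/0.1% Tween-20 buffer; beta-galactosidase complementation read by luminescence after 1 h at ambient temperature. Dopamine 57 uM final (EC100) as control.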
D2 PAM-2: D2 dopamine receptor (human) potentiation; P14416; AID 485347; potentiation, % at 10 µM; HEK293 T-REx D2, calcium flux, EC20 dopamine potentiation; 0.34% of 340,000 active;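 active means potentiation over 3 SD above the plate norm, cut at about 30% in these data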
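Tetracycline-induced Hek293 Trex D2 cells, force-coupled to calcium, loaded with no-wash calcium dye. Compound added with 180 s kinetic read for agonism, then EC20 dopamine and a further 180 s read for potentiation.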
D2 ag-2: activates the human D2 dopamine receptor | 0.53% of 340,000 active | P14416 | activation, % at 2 µM | HEK293 T-REx D2 cells, calcium flux agonist mode;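 active means activation over 3 SD above normal in the single-dose calcium agonist read, cut at about 30% in these data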
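Tetracycline-induced HEK293 T-REx cells with force-coupled D2 receptor, plated overnight at 30 C, loaded with no-wash calcium dye. After a 10 s baseline, compound was pin-added and calcium flux read kinetically for 180 s; calcium rises flagged agonists.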
Hits are given with their value; - = inactive; ? = inconclusive; . = no result shown.

SMILES	D2 PAM-1	D2 antagonist	D2 ag-1	D2 PAM-2	D2 ag-2
OC(COc1ccccc1)CN1CCC(Cc2ccccc2)CC1 (stereo not drawn)	-	74.4	-	-	-
CN1CCN(CCCN2c3ccccc3Sc3ccc(Cl)cc32)CC1	.	72	.	.	.
Cc1cc(C(F)F)n2nc(C(=O)Nc3c(C)cccc3C)nc2n1	.	.	.	-	-
O=S(=O)(c1ccc(Cl)cc1)n1cccn1	-	40.4	-	-	-
CCc1cc(C(=O)OC)c(NC(=O)CC2SC(N)=NC2=O)s1 (stereo not drawn)	-	31	-	-	-
O=C(CSCC(=O)NC1CC1)Nc1ccc2ccccc2c1	-	35	-	-	-
Cc1nc(/N=C(\N)NC(=O)N2c3ccccc3Sc3ccccc32)nc2ccccc12	55	-	-	-	-
Cc1[nH]c2ccccc2c1C1C(c2ccccc2)=NN=C(C(C)C)N1O (stereo not drawn)	-	-	-	31	-
CN(CC(=O)Nc1cccc(F)c1)CC(=O)N1CCc2ccccc21	-	-	-	-	-
CCC(=O)c1ccccc1OCCN1CCN(CC)CC1	-	37.5	-	-	-
Cc1ccc2nc(N(Cc3cccnc3)C(=O)C3CCCCC3)sc2c1	.	.	.	-	-
CCN1CCC[C@H]1CNC(=O)c1c(O)c(Cl)cc(Cl)c1OC	-	76	-	-	-
Cc1ccc(SCCC(=O)NC(C)C)cc1	-	32.2	-	-	-
CN(C(=O)c1ccccc1C(=O)OCC(=O)c1ccccc1)c1ccccc1	-	.	-	.	.
CN(c1ccccc1)c1nc(N)c([N+](=O)[O-])c(N2CCCCCC2)n1	-	-	-	-	-
Cc1ccc(NC(=O)CSc2nnc(N)s2)c(C)c1	.	.	.	-	-
CCN1CCc2c(sc(NC(=O)Nc3ccc(Cl)c(Cl)c3)c2C(N)=O)C1	-	72.5	-	-	109.4
COCCCNC(=O)CSc1nc2cc3c(cc2c(=O)n1CCCCCC(=O)NCCc1ccc(OC)c(OC)c1)OCO3	.	.	.	-	.
COc1ccc(CCNC(=O)c2ccc3c(c2)OCCO3)cc1	-	-	-	-	-
Cc1ccc2[nH]c3nc(N/N=C/c4cccc(O)c4)nnc3c2c1	-	37	-	-	-
O=S1(=O)C=CC(Sc2nc3ccccc3[nH]2)C1 (stereo not drawn)	-	-	-	-	-
CCCn1c(SCC(=O)N2CCN(C(=O)c3ccco3)CC2)nc2ccccc2c1=O	-	31	-	-	-
CCn1c(Cc2ccccc2)nnc1SCC(=O)NC(C)(C)C	-	-	-	-	-
O=C(CS(=O)(=O)Cc1ccccc1)Nc1ccc(Cl)cn1	-	52	-	-	-
O=C1Cc2ccccc2C(c2ccc(Cl)cc2)N1 (stereo not drawn)	-	-	-	-	-
SMILES	D2 PAM-1	D2 antagonist	D2 ag-1	D2 PAM-2	D2 ag-2
O=C(N/N=C/c1cc(Br)cs1)c1c[nH]c2ccccc12	-	-	-	-	-
CCC(=O)NC1=C(Cl)C(=O)C(NC(=O)CC)=C(Cl)C1=O	-	-	42	-	-
O=C(Cc1cccs1)Nc1cc(S(=O)(=O)N2CCCCC2)ccc1Cl	-	-	-	77	-
Cc1cc(NC2CCCCC2)nc2ccccc12	-	44	-	-	-
Cc1cc(C(=O)N2CCc3ccccc32)n(-c2ccccc2)n1	-	37.1	-	-	-
O=C(CN1CCN(C(=O)c2ccco2)CC1)NCc1ccc(Cl)cc1	-	32	-	-	-
CCc1ccccc1NC(=O)NC(CC)Cn1nnc2ccccc2c1=O (stereo not drawn)	.	.	.	-	-
O=C1CCCN1CCCNc1nc2c(S(=O)(=O)c3ccccc3)nnn2c2ccc(Cl)cc12	-	-	-	-	-
OCc1nc2ccccc2n1/N=C/c1cccs1	-	.	-	.	.
Cc1c(OCC(=O)N[C@@H](CSCc2ccccc2)C(=O)O)ccc2c3c(c(=O)oc12)CCC3	-	31	-	-	-
COc1cccc2cc(C(=O)CC3(O)C(=O)N(Cc4ccccc4)c4ccccc43)c(=O)oc12 (stereo not drawn)	-	-	-	40	-
CCN=C1S/C(=C\c2ccc(N3CCOCC3)cc2C)C(=O)N1CC	-	-	-	-	-
O=C(NC1CC1)c1ccc(Cn2c(SCc3cccc(F)c3)nc3cccnc32)cc1	.	.	.	-	-
CCOC(=O)COc1cccc2c(=O)n(CC(=O)N3CCCCC3)ccc12	-	-	-	-	-
Cc1ccccc1NC(=O)CS(=O)(=O)c1cccc2nsnc12	.	.	.	-	-
O=C(NNC(=S)NC1CCCCC1)c1sc2ccccc2c1Cl	-	-	-	-	-
O=C1C(NS(=O)(=O)c2cccs2)=C(N2CCOCC2)C(=O)c2ccccc21	-	38	-	-	-
CC1=Nc2ccccc2/C1=C/c1nc(-c2ccc(C)s2)oc1O	-	.	-	.	.
Cc1ccc(S(=O)(=O)c2nnn3c2nc(NC2CCN(Cc4ccccc4)CC2)c2ccccc23)cc1C	-	-	-	37.3	-
CC(C)[C@@H](C(=O)N1CCN(Cc2ccc3c(c2)OCO3)CC1)n1nnc2ccccc2c1=O	-	.	-	.	.
Cc1oc(-c2cccs2)nc1CN1CCC(C(=O)N2CCCC2)CC1	-	-	-	-	-
Nc1ccc(-c2ncc(-c3ccccc3)o2)cc1	-	-	-	-	-
Brc1ccccc1CN1CCN(Cc2c[nH]c3ccccc23)CC1	-	.	-	.	.
CCC1=C(OC(=O)N(CC)CC)N2C(=O)OC(=NCCOC)[C@]2(Cc2ccccc2)[C@H]2C1=CC[C@H]1C(=O)NC(=O)[C@H]12	-	52	-	-	-
COc1ccc(-c2ccc(SCc3cccnc3)nn2)cc1OC	54	.	-	.	.
SMILES	D2 PAM-1	D2 antagonist	D2 ag-1	D2 PAM-2	D2 ag-2
CC1(C(=O)Nc2ccc(Cl)c(Cl)c2)CCN1Cc1ccccc1OC(F)F (stereo not drawn)	-	.	-	.	.
CCOc1ccc(S(=O)(=O)NC2=NCCCCC2)cc1	-	-	-	71	-
O=C(Nc1ccnn1C1CCN(Cc2ccccc2OC(F)F)CC1)c1cccc(F)c1	-	32	-	-	-
Oc1cccc(Nc2nc(N3CCOCC3)nc(N3CCOCC3)n2)c1	-	36.0	-	-	-
COc1ccc(S(=O)(=O)N2CCOC23CCN(C(=O)c2ccccc2OC)CC3)cc1	-	-	-	-	-
CC1=C(C)CC(C(=O)NCc2ccccc2F)C(C(=O)O)C1 (stereo not drawn)	.	-	.	-	-
COc1ccc(OCc2cc(C(=O)N[C@H]3CCCCNC3=O)no2)c(Cl)c1	-	-	-	-	-
CCN1CCc2c(sc(NC(=O)c3ccc(S(=O)(=O)N(CC)c4ccccc4)cc3)c2C(N)=O)C1	-	-	-	-	52.3
COc1cccc(-c2nn(C)c3sc(C(=O)NCCCN(C)Cc4ccccc4)cc23)c1	-	33	-	-	-
Cc1ccc(C)c(N2CCN(Cc3csc(C)c3)CC2)c1	.	.	.	-	-
COc1ccc(CCNC(=O)C2CCCN(S(=O)(=O)c3ccc4c(c3)oc(=O)n4C)C2)cc1OC (stereo not drawn)	.	.	.	-	-

Screens deposited in PubChem by National Center for Advancing Translational Sciences (NCATS).
